Source: PubChem (several laboratories)
The list is not random: actives were taken first. Their share in the collection is about 12%.
ROMK mod: modulators of human ROMK potassium channel. 130,000 tested, 2% active. Tet-inducible ROMK, thallium flux fluorescence; actives lie on both sides. B-score at 10 µM;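 active means signal ratio slope over the read window, or its plate-corrected B-score, at least 3 SD from the plate mean, either direction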;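 further: B-score of the F/F0 ratio slope over 7 to 12 s after thallium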
L major viab: inhibitors of Leishmania major promastigote growth | Leishmania major promastigotes, resazurin fluorescence viability | inhibition, % at 10 µM | 200,000 tested, 9% active; in the data active means inhibition above about 50%;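 further: promastigotes grown with compound for 44 hours at 28 °C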
Insulin prom up: MIN6 insulin promoter up-regulation; MIN6 insulin promoter-GFP reporter, high-content imaging; active compounds read high; z-score at 5 µM; 190,000 tested, 0.3% active;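 active means z-score above 3 at 5 µM with at least 500 cells counted in the well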
KCC2 mod: modulators of human KCC2 chloride dependent transport | 190,000 tested, 2.2% active | KCC2 cells, thallium flux FluoZin-2 fluorescence | B-score of Tl+ flux slope (higher = more flux/activation; lower = inhibition) at 10 µM | Q9H2X9;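 active means thallium flux slope and its plate-corrected score both differing from the plate sample mean at a set confidence after two filtering rounds, in either direction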;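 further: slope of fluorescence scaled to starting intensity during 10 to 20 s after thallium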
Insulin prom inh: TRM-6 insulin promoter activity inhibition | AID 1273 | 130,000 tested, 0.9% active | inhibition, % at 2 µM | TRM-6 cells (human fetal islet line), insulin promoter-eGFP reporter, imaging; reporter expression induced with tamoxifen;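 active means inhibition above the mean plus 3 SD, with well images judged a real hit on visual review, cut at about 60% in these data, passing the limit was not always enough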
WT yeast gro inh: growth inhibition of WT yeast, mitochondrial fusion screen; mitochondrial fusion phenotypic screen, WT strain; AID 1362; inhibition, % at 10 µM; 190,000 tested, 2.1% active; in the data active means inhibition above about 58%; tested in S. cerevisiae
L major 1uM: blocks Leishmania major promastigote growth at 1 uM, repeat screen; shares compounds with L major viab; L. major promastigote growth, resazurin fluorescence, 48 h; inhibition, % at 1 µM; 1,100 tested, 13% active; AID 1258;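 active means inhibition above about 50% in both repeat tests, limit read from the data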
Numbers stand for hits; i = inactive; ? = inconclusive; nt = no result shown; ! = not confirmed by another sample.

SMILES	ROMK mod	L major viab	Insulin prom up	KCC2 mod	Insulin prom inh	WT yeast gro inh	L major 1uM
COc1cc([N+](=O)[O-])cc(/C=N/NC(=O)C(C)Nc2cccc3ccccc23)c1O (stereo not given)	nt	i	i	i	nt	i	nt
Cc1ccc(CS(=O)(=O)Cc2ccc(C(=O)NCC3CCCO3)o2)cc1 (stereo not given)	nt	i	i	nt	i	i	nt
CCc1ccc(OCCOCC(O)CNC2CCCC2)cc1 (stereo not given)	i	60.3	i	i	nt	i	i
COc1ccccc1NC(=O)CSc1nnc(C2CCCCC2)n1C	i	i	i	i	i	i	nt
Cc1ccc2c(c1)c1c(n2CC(O)Cn2c(C)nc3ccccc32)CCCC1 (stereo not given)	nt	i	i	i	nt	i	nt
CCn1c2ccccc2c2cc(/C(C)=N/O)ccc21	nt	69	i	i	i	i	i
Oc1c(CN2CCN(c3ccccc3)CC2)cc(Br)c2cccnc12	nt	nt	?	i	nt	nt	nt
Cc1cc(C(=O)CCl)c(C)n1Cc1ccco1	nt	100.5	nt	nt	nt	i	93.0
CCCNC(=O)c1c(NC(=O)C2COc3ccccc3O2)sc2c1CCCC2 (stereo not given)	i	i	i	i	i	i	nt
O=C(N/C=N/OCc1cccc(C(F)(F)F)c1)N1OC[C@@H]2COc3ccc4ccccc4c3[C@@H]21	nt	91.6	i	i	i	i	i
O=C(Oc1cccc(-n2cnnn2)c1)c1ccccc1Cl	i	i	i	i	nt	i	nt
COc1ccc(NC(=S)NNc2ccc([N+](=O)[O-])cc2S(=O)(=O)Nc2ccc(C)cc2C)cc1	i	i	nt	i	i	i	nt
c1ccc2c(c1)[nH]c1c(N3CCOCC3)ncnc12	nt	i	nt	nt	nt	i	nt
CCN=C1S/C(=C\c2ccc(N3CCOCC3)cc2C)C(=O)N1CC	i	69	i	i	i	i	i
CC(C)(C)c1ccc(S(=O)(=O)N2C=CC(C(F)(F)F)=NCC2)cc1	i	59.0	i	nt	i	i	i
O=C(CCCc1ccccc1)NCc1cccnc1	nt	i	i	i	nt	i	nt
Cc1cc(Nc2ncc(Cl)cc2Cl)n(-c2ccccc2C)n1	i	82	i	i	i	i	i
CC(=O)N1c2c(cc(Br)cc2S(=O)(=O)NCc2cccnc2)CC1C (stereo not given)	nt	i	i	i	i	i	nt
Cc1cc(N)n(Cc2ccc(Cl)cc2)n1	i	i	i	i	i	i	nt
Cc1cccc2sc(NC(=O)c3cccc(S(=O)(=O)N4CCc5ccccc54)c3)nc12	i	96	i	i	i	i	i
c1ccc(C(c2ccccc2)c2nc(-c3cccnc3)no2)cc1	nt	68	i	nt	i	86	i
Cc1[nH]c2ccccc2c1C(=O)C(=O)NCc1ccco1	i	i	i	i	i	i	nt
O=C(c1ccc(Cl)c(S(=O)(=O)N2CCOCC2)c1)N(c1ccccn1)C1CCCCC1	i	i	i	i	nt	i	nt
Cc1nccc(-c2ccc(-n3cnc4ccccc43)cc2)n1	i	62	i	nt	nt	i	i
CC(=O)OCC(=O)C1=CCC2C3CCC4=CC(=O)C=CC4(C)C3(F)C(OC(C)=O)CC12C (stereo not given)	i	i	i	nt	i	i	nt
SMILES	ROMK mod	L major viab	Insulin prom up	KCC2 mod	Insulin prom inh	WT yeast gro inh	L major 1uM
C/C(=N\NC(=O)CSc1nnc(C)s1)c1ccc(Cl)cc1	nt	i	i	i	nt	i	nt
Cc1cc(C)cc(NC(=S)NCc2cccs2)c1	i	i	i	i	i	i	nt
O=C(/C=C/c1cccc([N+](=O)[O-])c1)NCCN1C(=O)S/C(=C\c2cccnc2)C1=O	i	60.3	i	i	nt	i	i
Cc1ccccc1Cn1nnc(C(=O)Nc2cccc(C)c2C)c1N	nt	95	i	i	nt	i	i
c1ccc(COn2nnc3ccccc32)c(COn2nnc3ccccc32)c1	i	87	i	i	i	i	i
COC(=O)c1cccc(Cn2c(Cl)c(/C=N/Nc3ccccc3C)sc2=O)c1	i	57.9	i	i	i	i	63.6
O=c1c2ccccc2nc(SCc2cc([N+](=O)[O-])cc3c2OCOC3)n1-c1ccccc1	i	i	i	i	i	i	nt
Clc1ccc2[nH]cc(-c3nnnn3-c3ccc4ccccc4c3)c2c1	nt	98.7	i	i	i	i	85.9
CCN(CC)CCOC(c1ccccc1)c1ccc(C)cc1 (stereo not given)	i	96	i	i	i	i	74
O=C(CCN1C(=O)c2cccc3cccc(c23)C1=O)N1CCOCC1	nt	i	i	i	i	i	nt
c1ccc(-c2n[nH]c(-c3ccccn3)n2)nc1	i	100.4	i	i	i	i	i
COC(=O)c1cc(=O)n(Cc2ccc(F)cc2)c(=Nc2ccccc2)s1	nt	nt	i	i	nt	nt	nt
O=C(NNc1ccccc1)C(=O)NNS(=O)(=O)c1ccc([N+](=O)[O-])cc1	i	89	i	i	i	i	i
CC(CCc1ccccc1)NCc1ccncc1 (stereo not given)	nt	89	i	nt	i	i	i
O=C1NC(=S)N/C1=C/c1cccnc1	i	nt	i	i	nt	nt	nt
O=C(CCc1ccccc1)Nc1ccccc1C(=O)N1CCOCC1	i	i	i	i	nt	i	nt
CC(=O)c1cccc(NC(=O)COC(=O)c2ccc(S(C)(=O)=O)c([N+](=O)[O-])c2)c1	i	i	i	i	i	i	nt
O=C(COc1ccccc1F)Nc1nnc(-c2ccncc2)s1	i	i	i	i	i	i	nt
CC1CCN(c2oc(-c3ccccc3Cl)nc2C#N)CC1	i	i	i	i	i	i	nt
Cc1ccc(N2CC(C)Cn3c2nc2c3c(=O)n(CC(=O)OCc3ccccc3)c(=O)n2C)cc1C (stereo not given)	nt	59.2	i	nt	nt	i	i
Cc1ccc(C[n+]2cccc(-c3ccccc3)c2)c(C)c1	i	91	?	i	i	i	i
CCCCCCCNC1=CC(=O)CC(c2ccccc2)C1 (stereo not given)	nt	99.5	i	i	i	i	i
CN(C)S(=O)(=O)c1ccc(N2CCCC2)c(C(=O)NCc2ccc(Cl)cc2)c1	i	i	i	i	i	i	nt
Nc1nc(SCC(=O)Nc2cccc(S(=O)(=O)N3CCCCCC3)c2)n[nH]1	i	i	i	i	nt	i	nt
CN(C)S(=O)(=O)c1cccc(-n2sc3ccccc3c2=O)c1	i	54.7	i	i	nt	66.7	i
SMILES	ROMK mod	L major viab	Insulin prom up	KCC2 mod	Insulin prom inh	WT yeast gro inh	L major 1uM
COc1cccc(CNC(=O)c2ccc(S(=O)(=O)N3CCCC3)cc2)c1	i	i	i	i	i	i	nt
Cc1nnc(SCC(=O)c2c(N)n(C)c(=O)n(C)c2=O)[nH]c1=O	nt	nt	i	nt	nt	nt	nt
O=Cc1cn(-c2ccccc2)nc1-c1ccc2c(c1)OCCO2	i	96	nt	i	i	i	i
O=C(CSc1nc2scc(-c3ccccc3)c2c(=O)[nH]1)NC1CCCCC1	i	54.5	nt	nt	nt	i	i
CC(=O)Nc1ccc2oc(-c3ccccc3Br)nc2c1	i	i	i	i	i	i	nt
Cc1ccc(-c2cc(C(F)F)nc(NCc3cccnc3)n2)cc1	i	57	i	i	i	i	i
O=C(O)CSc1nnc(CNc2ccc(Cl)cc2)n1Cc1ccccc1	nt	i	i	i	i	i	nt
